Screening data (PubChem BioAssay)
Rv3671c protease: inhibits the M. tuberculosis serine protease Rv3671c; P9WHR9; inhibition, % at 5.96 µM; hit rate 0.048% among 320,000; AID 2606; in the data active = inhibition above about 38%;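 note: extracellular domain of Rv3671c used as enzyme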
Target sequence (P9WHR9 whole entry, looked up, the tested form may be a part): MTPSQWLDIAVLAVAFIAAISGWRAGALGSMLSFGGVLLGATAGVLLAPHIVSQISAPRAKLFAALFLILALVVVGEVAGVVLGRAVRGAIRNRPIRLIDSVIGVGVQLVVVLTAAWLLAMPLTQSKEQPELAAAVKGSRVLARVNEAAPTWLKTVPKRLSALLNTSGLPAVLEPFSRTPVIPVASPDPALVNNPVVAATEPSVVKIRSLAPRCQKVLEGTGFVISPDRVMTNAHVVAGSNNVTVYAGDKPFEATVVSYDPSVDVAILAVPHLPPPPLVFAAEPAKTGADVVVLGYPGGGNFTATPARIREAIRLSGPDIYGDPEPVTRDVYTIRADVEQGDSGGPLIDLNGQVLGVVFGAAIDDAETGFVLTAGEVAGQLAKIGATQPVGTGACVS
MazF activator: increases E. coli MazEF RNase cleavage of RNA; FAM/BHQ RNA-DNA oligo cleavage fluorescence, 5 h; activation, % at 20 µM; hit rate 0.32% among 350,000; AID 504720; in the data active = activation above about 50%
Target sequence (P0AE70 whole entry, looked up): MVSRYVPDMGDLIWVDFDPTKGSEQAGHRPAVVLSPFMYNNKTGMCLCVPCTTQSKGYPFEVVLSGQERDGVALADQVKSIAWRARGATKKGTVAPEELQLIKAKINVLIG
RecA intein inh: blocks M. tuberculosis RecA intein splicing; P9WHJ3; cell-free RecA intein splicing, fluorescence; inhibition, % (no concentration beside the values); hit rate 0.75% among 290,000; AID 2221; in the data active = inhibition above about 30%
Mtb betalactam: beta-lactam sensitization of Mtb H37Rv | M. tuberculosis H37Rv growth with meropenem, percent inhibition | hit rate 0.27% among 330,000 | inhibition, % at 25 µM;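 note: growth measured after seven days incubation then overnight dye step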
Mtb UGM inh: Mtb UDP-galactopyranose mutase inhibition | inhibition, % at 10 µM | hit rate 0.06% among 320,000 | AID 504406 | purified UGM, fluorescence polarization probe displacement | P9WIQ1; in the data active = inhibition above about 10%, passing the limit was not always enough
TcdB GH inh: blocks C. difficile toxin B glycohydrolase activity. hit rate 0.24% among 350,000. inhibition, % at 9.99 µM. TcdB glycohydrolase enzymatic assay, plate reader. P18177; in the data active = inhibition above about 10%
GFP chromo cs: counter-screen: blocks GFP chromophore formation; AID 434968; hit rate 83% among 2,100; shares compounds with RecA intein inh; EC50, µM; cell-free GFP chromophore formation, fluorescence
Numbers stand for hits; 0 = inactive; - = not tested or not shown. Sampled rows, rich in hits. Any-hit rate of the full collection: about 0.97%. Unless noted, the rule behind the calls is not given here.

SMILES | Rv3671c protease | MazF activator | RecA intein inh | Mtb betalactam | Mtb UGM inh | TcdB GH inh | GFP chromo cs
O=C1C(=O)c2ccccc2-c2ccccc21 | 0 | 0 | 53 | 0 | 0 | 0 | 6.9
C[C@@H]1CN([C@@H](C)CO)C(=O)c2cc(-c3cccc(F)c3)cnc2O[C@H]1CN(C)C(=O)C1CCC1 | - | - | - | - | - | 0 | -
CCCc1[nH]nc2c1C(c1cc(OC)cc(OC)c1)C(C#N)=C(N)O2 (configuration not stated) | 0 | 0 | 44.4 | 0 | 0 | - | 3.96
COc1ccc2nc3cccc(OC)c3nc2c1 | 0 | 0 | 45 | 0 | 0 | 0 | 24
COc1ccc2nc3ccccc3nc2c1N | 0 | 0 | 64 | 0 | 0 | 0 | 40
CCNC(=O)Nc1ccc2c(c1)C(=O)N(C)[C@H]1CC[C@@H](CC(=O)NC3CCCCC3)O[C@H]1CO2 | - | - | - | - | - | 0 | -
CCOC(=O)C1CCN(Cc2cc(C(C)C)c(O)c(C(C)C)c2)CC1 | 0 | 0 | 59.0 | 0 | 0 | 0 | 0
C[C@H](CO)N1C[C@H](C)[C@H](CN(C)C(=O)CN(C)C)Oc2ncc(-c3ccccc3F)cc2C1=O | - | - | - | - | - | 0 | -
CCCc1[nH]nc2c1C(CCc1ccccc1)C(C#N)=C(N)O2 (configuration not stated) | 0 | 0 | 55.4 | 0 | 0 | - | 22.2
Cc1[nH]n(-c2ccccc2)c(=O)c1C(C[N+](=O)[O-])c1ccc(Cl)cc1 (configuration not stated) | 0 | 0 | 81.9 | 0 | - | - | 15.2
C[C@H]1CN([C@@H](C)CO)C(=O)c2cc(NS(=O)(=O)c3ccccc3)ccc2O[C@@H]1CN(C)C(=O)Nc1ccc(F)cc1 | - | - | - | - | - | 0 | -
N#C/C(=C/c1ccc(-c2cc([N+](=O)[O-])ccc2Cl)o1)C(N)=O | 0 | 0 | 0 | 0 | 0 | 0 | -
C[C@@H]1CCCCO[C@@H](CN(C)Cc2ccc(C(=O)O)cc2)[C@@H](C)CN([C@H](C)CO)C(=O)c2cc(NC(=O)CCCN(C)C)ccc2O1 | - | - | - | - | - | 0 | -
COc1cccc(C#Cc2cnc3c(c2)C(=O)N([C@@H](C)CO)C[C@@H](C)[C@@H](CN(C)C(C)=O)O3)c1 | - | - | - | - | - | 0 | -
COc1cccc(N=Cc2c(O)n(-c3cccc(C)n3)c(=O)c3ccccc23)c1 | 0 | 0 | 0 | 0 | 0 | - | -
CSc1cnnc2ccccc12 | - | 0 | - | - | - | 0 | -
Cc1nc2c(=O)n(C)c(=O)nc-2n(C)n1 | 0 | 0 | 98.3 | 0 | 0 | - | 0.117
CCCCCC(=O)O[C@]1(C(C)=O)CC[C@H]2[C@@H]3CCC4=CC(=O)CC[C@]4(C)[C@H]3CC[C@@]21C | 0 | 0 | 32.9 | 0 | 0 | 0 | 0
CC(=O)NC(=S)c1c(N)n(Cc2ccccc2)c(=O)n(C)c1=O | 0 | - | 33.1 | 0 | 0 | - | 0
CCSC1(SCC)N=C(N)C2(C#N)C(c3ccc(F)cc3)C12C#N (configuration not stated) | 0 | 0 | 49.7 | 0 | 0 | - | 38.3
CC1OC(Nc2cccc3ccccc23)C(O)C(O)C1O (configuration not stated) | 0 | 0 | 45.8 | 0 | 0 | - | 0
Cc1cc(C)nc(SCc2nnc(SCC(N)=O)n2Cc2ccco2)n1 | 0 | 0 | 0 | 0 | 0 | - | -
C[C@@H]1CN([C@H](C)CO)C(=O)c2cc(C#CC3CC3)cnc2O[C@H]1CN(C)Cc1ccncc1 | - | - | - | - | - | 0 | -
O=C(O)CC1CCC1CC(=O)O (configuration not stated) | - | 0 | - | - | - | 0 | -
C/C=C/c1ccc([C@H]2[C@@H](CO)N(C(C)=O)[C@H]2CNC(=O)CC2CC2)cc1 | - | - | - | - | - | 0 | -
SMILES | Rv3671c protease | MazF activator | RecA intein inh | Mtb betalactam | Mtb UGM inh | TcdB GH inh | GFP chromo cs
CCCc1[nH]nc2c1C(c1cccc(OC(=O)c3ccco3)c1)C(C#N)=C(N)O2 (configuration not stated) | 0 | 0 | 58.9 | 0 | 0 | - | 17.8
CCOC(=O)C1CCN(C(=O)c2c(C)oc3c2C(=O)c2ccccc2C3=O)CC1 | 0 | 0 | 68.9 | 0 | 0 | 0 | 4.71
Cc1cc(C(=O)CN2C(=O)c3ccccc3C2=O)c(C)n1C1CC1 | 0 | 0 | 98 | 0 | 0 | 0 | 0
C[C@H]1CN([C@@H](C)CO)C(=O)c2cccc(N(C)C)c2O[C@@H]1CN(C)C(=O)Nc1ccc(F)cc1 | - | - | - | - | - | 0 | -
COc1ccc(-c2cnc3c(c2)C(=O)N([C@H](C)CO)C[C@H](C)[C@@H](CN(C)Cc2ccccc2)O3)cc1 | - | - | - | - | - | 0 | -
COc1cccc(S(=O)(=O)N(C)C[C@H]2Oc3ncc(C#CC(C)C)cc3C(=O)N([C@@H](C)CO)C[C@@H]2C)c1 | - | - | - | - | - | 0 | -
CO[C@H]1CN(C)C(=O)c2ccc(NC(=O)c3cccc(F)c3)cc2OC[C@@H](C)N(C)C[C@H]1C | - | - | - | - | - | 0 | -
CCc1oc2ccccc2c1C(=O)c1cc(Br)c(O)c(Br)c1 | 0 | 0 | 0 | 0 | 0 | 0 | 18.5
NC1=C(Br)C(=O)c2ccccc2C1=O | 0 | 0 | 90 | 0 | 0 | 0 | 5.4
CCCc1[nH]nc2c1C(c1ccc(OC)c(CSC3=NCCS3)c1)C(C#N)=C(N)O2 (configuration not stated) | 0 | 0 | 74.5 | 0 | 0 | - | 14.8
CC(=O)Oc1cccc(/C=c2\sc3nc(-c4ccco4)nn3c2=O)c1 | 0 | 0 | - | 0 | 0 | - | -
Cc1[nH][nH]c(=O)c1C(c1ccc(Cl)cc1)c1c(C)[nH][nH]c1=O | 0 | 0 | 98.0 | 0 | 0 | 0 | 1.26
O=[N+]([O-])c1cc(S(=O)(=O)C(F)(F)F)ccc1Sc1nc2ccccc2[nH]1 | 0 | 0 | 82 | 0 | 0 | - | 1.5
O=C(CCNc1cccc(F)c1)c1cccc([N+](=O)[O-])c1 | 0 | 0 | 31.9 | 0 | 0 | 0 | 0
C[C@@H]1CN([C@H](C)CO)C(=O)c2cc(NC(=O)Nc3ccc(C(F)(F)F)cc3)ccc2O[C@@H](C)CCCCO[C@H]1CN(C)C(=O)C1CCCCC1 | - | - | - | - | - | 0 | -
C[C@H](CO)N1C[C@H](C)[C@@H](CN(C)Cc2ccc(Oc3ccccc3)cc2)Oc2ccc(NC(=O)c3ccncc3)cc2CC1=O | - | - | - | - | - | 0 | -
CC(C)NC(=O)N1CC2(C1)[C@@H](c1ccccc1)[C@H](CO)N2C(=O)C1CCCCC1 | - | - | - | - | - | 0 | -
O=c1cc(-c2ccccc2)[nH]n1-c1ccc([N+](=O)[O-])cc1 | 0 | 0 | 46 | 0 | 0 | 0 | 30
Cc1ccc(-n2[nH]c(C)c(C=Nc3ccc4[nH]c(=O)[nH]c4c3)c2=O)cc1 | 0 | 0 | 0 | 0 | 0 | 0 | -
Cc1nn(-c2ccccc2)c(Cl)c1CN(C(=O)CCl)c1cccc2ccccc12 | 0 | 0 | 67 | - | 0 | 0 | 6.3
C/C(CC(=O)Nc1ccc(F)cc1)=N\NC(=O)COc1ccccc1 | 0 | 0 | 66 | 0 | 0 | - | 22
O=S(=O)(Nc1cc2nc3ccccc3nc2n1Cc1ccccc1)c1ccc(Cl)cc1 | 0 | 0 | 60.2 | 0 | 0 | 0 | 6.29
Cc1[nH]n(-c2ccccc2)c(=O)c1Sc1ccc(Cl)cc1 | 0 | 0 | 57.3 | 0 | 0 | - | 20
CCOc1cc(C(c2c(C)[nH][nH]c2=O)c2c(C)[nH][nH]c2=O)ccc1OC(=O)c1cccc([N+](=O)[O-])c1 | 0 | 0 | 92.1 | 0 | 0 | - | 0.441
